Laboratory results from the supplement of paper PMC3334620.
Whole data set: some 33,000 sequences, median “E-score (-0.5 to 0.5)” near -0.056, cut for the highest 2% near 0.38. This excerpt belongs to a sample that is enriched for the highest values.

Each sequence was assayed against Stb4 (UniProt P50104) (assay: PBM E-score (8-mer binding enrichment) (E-score (-0.5 to 0.5)); higher = stronger / more preferred TF binding). Settings: protein concentration: 200 nM; construct: GST-DNA-binding domain.
UniProt P50104, sequence (P50104 whole entry, the tested form may be a part): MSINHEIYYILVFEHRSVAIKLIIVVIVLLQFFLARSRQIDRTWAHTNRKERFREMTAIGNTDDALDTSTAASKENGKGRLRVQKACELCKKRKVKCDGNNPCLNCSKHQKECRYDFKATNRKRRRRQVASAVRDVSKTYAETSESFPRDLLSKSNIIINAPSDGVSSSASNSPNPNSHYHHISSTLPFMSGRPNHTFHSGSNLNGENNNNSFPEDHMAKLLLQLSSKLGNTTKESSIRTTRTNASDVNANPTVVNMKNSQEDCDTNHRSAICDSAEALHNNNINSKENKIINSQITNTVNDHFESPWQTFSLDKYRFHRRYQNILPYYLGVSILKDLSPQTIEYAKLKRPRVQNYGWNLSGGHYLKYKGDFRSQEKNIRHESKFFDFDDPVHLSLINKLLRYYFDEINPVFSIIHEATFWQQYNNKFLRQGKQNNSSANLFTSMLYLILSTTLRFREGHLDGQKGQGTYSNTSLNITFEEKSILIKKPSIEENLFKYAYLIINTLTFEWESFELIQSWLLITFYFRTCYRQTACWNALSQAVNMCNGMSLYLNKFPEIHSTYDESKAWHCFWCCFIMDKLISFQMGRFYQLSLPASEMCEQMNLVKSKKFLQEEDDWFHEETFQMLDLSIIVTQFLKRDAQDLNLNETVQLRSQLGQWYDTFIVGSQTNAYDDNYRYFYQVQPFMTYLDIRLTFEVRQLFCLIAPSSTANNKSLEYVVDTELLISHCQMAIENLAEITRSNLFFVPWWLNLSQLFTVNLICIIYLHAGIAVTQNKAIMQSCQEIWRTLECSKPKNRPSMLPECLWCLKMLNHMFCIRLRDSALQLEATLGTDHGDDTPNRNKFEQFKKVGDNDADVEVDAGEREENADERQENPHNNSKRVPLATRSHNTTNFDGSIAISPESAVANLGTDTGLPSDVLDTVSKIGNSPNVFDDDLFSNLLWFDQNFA
Experimental: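 Universal 'all 10-mer' protein binding microarrays (Agilent AMADID 015681) probed with GST-tagged S. cerevisiae TFs (full-length or DBD) made by in vitro transcription/translation (PURExpress), about 100-200 nM. Bound TF was detected with fluorescent anti-GST. Each ungapped 8-mer (which stands for itself and its reverse complement) is scored by the PBM enrichment score (E-score), a modified Wilcoxon-Mann-Whitney statistic from -0.5 to +0.5, computed with the Universal PBM Analysis Suite. Scale: above 0.35 generally sequence-specific binding.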
For CAGCCGCG, the “PBM E-score” value was 0.151.
With AAGCTCGG the “PBM E-score” value was 0.439.
CCCGCTTA was tested, and the “PBM E-score” value was 0.0362.
In the case of GCCATTCC, the “PBM E-score” value is reported as 0.127.
With CAAATCTA the “PBM E-score” value was -0.211.
With AAGCCGAA the “PBM E-score” value was 0.407.
AAAGGCGA was tested, and the “PBM E-score” value was -0.0639.
In the case of AGCCGATA, the “PBM E-score” value is reported as 0.344.
In the case of CACCATGG, the “PBM E-score” value is reported as -0.29.
In the case of CACACTGG, the “PBM E-score” value is reported as -0.18.
With AGCGGAAA the “PBM E-score” value was 0.333.
For AGCTGCAA, the “PBM E-score” value was -0.0718.
For CACCCTAA, the “PBM E-score” value was -0.201.
In the case of ACTCCCGC, the “PBM E-score” value is reported as 0.234.
In the case of ACGATCAT, the “PBM E-score” value is reported as -0.174.
With GACCCATC the “PBM E-score” value was 0.0784.
CCCGTACC was tested, and the “PBM E-score” value was 0.245.
CCGTGAAA was tested, and the “PBM E-score” value was 0.145.
With AGCACAAC the “PBM E-score” value was 0.0479.
CGGATCCC was tested, and the “PBM E-score” value was 0.38.
AGACTATG was tested, and the “PBM E-score” value was -0.17.
For GCCTCGGA, the “PBM E-score” value was 0.444.
AGGGATGG was tested, and the “PBM E-score” value was -0.174.
In the case of CCTATGAG, the “PBM E-score” value is reported as -0.227.
In the case of GTTCTATA, the “PBM E-score” value is reported as -0.173.
In the case of CGATTATC, the “PBM E-score” value is reported as 0.15.
CCCTTTTA was tested, and the “PBM E-score” value was -0.172.
In the case of ATCGAGAA, the “PBM E-score” value is reported as -0.157.
For GCTTGCGA, the “PBM E-score” value was -0.104.
With ACATATCT the “PBM E-score” value was -0.0348.
For GAGTCCCA, the “PBM E-score” value was 0.116.
In the case of GTGGTCCA, the “PBM E-score” value is reported as -0.0876.
For CCGAGTAC, the “PBM E-score” value was 0.383.
CGGAATCA was tested, and the “PBM E-score” value was 0.388.
In the case of CGCGGAAG, the “PBM E-score” value is reported as 0.357.
For ACCGAGAA, the “PBM E-score” value was 0.311.
With ACACGGAA the “PBM E-score” value was 0.338.
In the case of CCGCTCGA, the “PBM E-score” value is reported as 0.11.
For CACTTCCG, the “PBM E-score” value was 0.397.
CCGAAGTA was tested, and the “PBM E-score” value was 0.418.
For ACATTGGA, the “PBM E-score” value was -0.177.
For AACGGAAT, the “PBM E-score” value was 0.315.
For CCGAACGG, the “PBM E-score” value was 0.413.
For ACCGAAAC, the “PBM E-score” value was 0.372.
In the case of TCCGAAAA, the “PBM E-score” value is reported as 0.441.
With ATTGATCG the “PBM E-score” value was 0.0261.
For AATCAATC, the “PBM E-score” value was 0.055.
For GAGTACTC, the “PBM E-score” value was -0.00922.
CACCCAGC was tested, and the “PBM E-score” value was 0.0106.
In the case of GGGAATCA, the “PBM E-score” value is reported as 0.0543.
In the case of GTGAAGAA, the “PBM E-score” value is reported as -0.139.
For ACTGACCT, the “PBM E-score” value was -0.2.
With TAATCCTA the “PBM E-score” value was -0.00858.
For GGAATCAC, the “PBM E-score” value was 0.244.
With ACCTCGGG the “PBM E-score” value was 0.421.
ATGCCAAG was tested, and the “PBM E-score” value was -0.177.
For CTCGGAAC, the “PBM E-score” value was 0.485.
In the case of GTCGGCGA, the “PBM E-score” value is reported as 0.126.
For AATCCCGT, the “PBM E-score” value was 0.303.
TGTCGGAA was tested, and the “PBM E-score” value was 0.416.
With AATGGAAA the “PBM E-score” value was 0.0387.
CTATCGTA was tested, and the “PBM E-score” value was -0.199.
For ATCCTCGA, the “PBM E-score” value was -0.25.
ACTAGGAC was tested, and the “PBM E-score” value was -0.0716.
TCGGCAAA was tested, and the “PBM E-score” value was 0.41.
For TCGGATAA, the “PBM E-score” value was 0.487.
For CCGAGTTC, the “PBM E-score” value was 0.396.
For AGGATCCG, the “PBM E-score” value was 0.395.
CACAACGA was tested, and the “PBM E-score” value was 0.0887.
CGGATGTC was tested, and the “PBM E-score” value was 0.426.
With GGGATGTA the “PBM E-score” value was 0.109.
In the case of ACAGCCGC, the “PBM E-score” value is reported as 0.105.
In the case of CATCCGGC, the “PBM E-score” value is reported as 0.397.
With AACTTGGC the “PBM E-score” value was -0.109.
In the case of CGGCTAAA, the “PBM E-score” value is reported as 0.388.
In the case of AACCCTCA, the “PBM E-score” value is reported as -0.148.
In the case of AGGATACC, the “PBM E-score” value is reported as 0.0351.
With ATTCCGGG the “PBM E-score” value was 0.353.
In the case of ATATTCGG, the “PBM E-score” value is reported as 0.399.
ACCGAGGG was tested, and the “PBM E-score” value was 0.27.
CGGAAGGA was tested, and the “PBM E-score” value was 0.397.
For GGGTTTAA, the “PBM E-score” value was 0.0372.
With GACCACGA the “PBM E-score” value was -0.259.
For CGGAACGA, the “PBM E-score” value was 0.399.
In the case of ACCGAATC, the “PBM E-score” value is reported as 0.357.
With CATTTAGG the “PBM E-score” value was -0.174.
For CAGATCCG, the “PBM E-score” value was 0.416.
For CATTCGTA, the “PBM E-score” value was -0.194.
With ACCCCGAG the “PBM E-score” value was 0.333.
For CACGGTGG, the “PBM E-score” value was -0.061.
In the case of GCCCGGTA, the “PBM E-score” value is reported as 0.263.
For ACCGGAAA, the “PBM E-score” value was 0.384.
CTCATCTA was tested, and the “PBM E-score” value was -0.116.
ATCGGGTA was tested, and the “PBM E-score” value was 0.419.
For CGATCCGC, the “PBM E-score” value was 0.325.
GATTCGTA was tested, and the “PBM E-score” value was 0.0772.
For ACGAAAAA, the “PBM E-score” value was -0.189.
GCGGAAGC was tested, and the “PBM E-score” value was 0.336.
In the case of TCGAGGCA, the “PBM E-score” value is reported as -0.187.
In the case of GGCTCGAA, the “PBM E-score” value is reported as -0.0314.
In the case of CAGCTTTC, the “PBM E-score” value is reported as -0.0811.
In the case of GGCATGCC, the “PBM E-score” value is reported as 0.156.
For AAGGGAGC, the “PBM E-score” value was -0.0979.
ATGTCGTA was tested, and the “PBM E-score” value was -0.29.
AACGACTA was tested, and the “PBM E-score” value was -0.151.
In the case of AACCGAAT, the “PBM E-score” value is reported as 0.325.
In the case of ACGTTTTC, the “PBM E-score” value is reported as 0.0722.
In the case of GACCTGCC, the “PBM E-score” value is reported as 0.0159.
In the case of TGCGAAAA, the “PBM E-score” value is reported as -0.0153.
